# High-throughput results as filed in PubChem.
# USP17 block: inhibitors of human USP17 deubiquitinase | Ubiquitin carboxyl-terminal hydrolase 17-like protein 5 (Homo sapiens), A8MUK1 | purified USP17, Ub-rhodamine cleavage fluorescence, 3 h | inhibition, % at 50 µM | 6.5% of 47,000 active | AID 1645855, 2021
# USP7 block: inhibitors of human USP7 deubiquitinase. Ubiquitin carboxyl-terminal hydrolase 7 (Homo sapiens), Q93009. purified USP7, Ub-rhodamine cleavage fluorescence. inhibition, % at 20 µM. 0.3% of 47,000 active. AID 1645854, 2021
# Target sequence (Q93009 whole entry, looked up): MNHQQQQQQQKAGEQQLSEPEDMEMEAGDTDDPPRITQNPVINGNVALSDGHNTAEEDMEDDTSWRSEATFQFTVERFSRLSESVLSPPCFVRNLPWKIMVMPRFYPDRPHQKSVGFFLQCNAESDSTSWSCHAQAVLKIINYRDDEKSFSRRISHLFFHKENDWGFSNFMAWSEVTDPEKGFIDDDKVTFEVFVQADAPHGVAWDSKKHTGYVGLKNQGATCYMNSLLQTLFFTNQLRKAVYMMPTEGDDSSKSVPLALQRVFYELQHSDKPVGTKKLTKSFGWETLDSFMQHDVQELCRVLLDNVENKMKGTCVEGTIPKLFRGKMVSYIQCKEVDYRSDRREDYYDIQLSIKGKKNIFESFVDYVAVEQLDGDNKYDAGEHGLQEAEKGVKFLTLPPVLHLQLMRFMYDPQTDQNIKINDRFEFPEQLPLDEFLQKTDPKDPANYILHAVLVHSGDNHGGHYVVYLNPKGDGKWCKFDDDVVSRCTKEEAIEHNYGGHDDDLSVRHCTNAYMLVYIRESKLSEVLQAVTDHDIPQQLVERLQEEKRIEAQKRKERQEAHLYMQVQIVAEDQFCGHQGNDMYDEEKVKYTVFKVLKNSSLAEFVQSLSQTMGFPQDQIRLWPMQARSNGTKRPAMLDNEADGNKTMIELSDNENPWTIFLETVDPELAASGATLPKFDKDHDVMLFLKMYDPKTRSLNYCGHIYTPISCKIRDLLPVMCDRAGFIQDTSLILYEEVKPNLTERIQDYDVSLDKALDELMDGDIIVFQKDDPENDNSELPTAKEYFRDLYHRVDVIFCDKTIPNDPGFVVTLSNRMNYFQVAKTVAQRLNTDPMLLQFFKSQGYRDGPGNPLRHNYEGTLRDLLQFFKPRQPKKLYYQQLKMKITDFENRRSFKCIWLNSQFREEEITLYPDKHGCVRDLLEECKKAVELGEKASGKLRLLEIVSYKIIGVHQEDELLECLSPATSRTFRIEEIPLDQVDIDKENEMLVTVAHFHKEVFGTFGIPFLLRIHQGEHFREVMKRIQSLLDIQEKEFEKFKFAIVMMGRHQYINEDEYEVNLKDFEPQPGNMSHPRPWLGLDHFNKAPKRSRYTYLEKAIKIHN
# OTUD3 inh: inhibitors of human OTUD3 deubiquitinase. purified OTUD3, Ub-rhodamine fluorescence, 2 h. 0.7% of 47,000 active. inhibition, % at 25 µM. OTU domain-containing protein 3 (Homo sapiens), Q5T2D3
# UCHL1 block: inhibitors of human UCHL1 deubiquitinase; Ubiquitin carboxyl-terminal hydrolase isozyme L1 (Homo sapiens), P09936; purified UCHL1, Ub-rhodamine cleavage fluorescence; inhibition, % at 20 µM; 0.2% of 47,000 active
# USP8 block: inhibitors of human USP8 deubiquitinase; inhibition, % at 20 µM; AID 1645853, 2021; 4.2% of 47,000 active; Ubiquitin carboxyl-terminal hydrolase 8 (Homo sapiens), P40818; purified USP8, Ub-rhodamine cleavage fluorescence, 30 min
# USP10 block: inhibitors of human USP10 deubiquitinase. purified USP10, Ub-rhodamine fluorescence, 60 min. Ubiquitin carboxyl-terminal hydrolase 10 (Homo sapiens), Q14694. inhibition, % at 20 µM. 1.1% of 47,000 active
# Numbers stand for hits; . = inactive; / = no result given. Shown are actives, neighbours in structure and some others; about 9.2% of the full set was active somewhere. Cut-off read from the data, not from the text of the source: active = inhibition above about 30%; inactive = the rest.
SMILES,USP17 block,USP7 block,OTUD3 inh,UCHL1 block,USP8 block,USP10 block
CCn1c(=O)c(C(=O)Nc2ccc(Br)cc2)nc2ccccc21,34,.,.,.,.,.
O=C(Nc1ccccc1)c1c(O)c2cnn(Cc3ccccc3)c2[nH]c1=O,.,.,.,.,57,.
N#Cc1ccc(C(=O)Nc2cnc(N3CCCCCC3)nc2)cc1,53,.,.,.,.,.
CN(C)CCNC(=O)c1cccc(-c2ccc(CC3CCCNC3=O)cc2)c1 (configuration not stated),.,.,.,.,.,.
Cc1ccccc1-c1nnc(-c2ccc(C(=O)NCc3ccccc3F)cc2)o1,35.9,.,.,.,.,.
O=C(/C=C/c1ccc(F)cc1)N1CCC(Cc2ccccc2)CC1,35.9,.,.,.,.,.
CCOC(=O)c1cc(=O)c2ccc(OCC(=O)Nc3ccc4c(c3)OCCO4)cc2o1,/,.,.,.,65,.
Cc1cc(C)cc(NS(=O)(=O)c2ccc3c(c2)NC(=O)C(C)C(=O)N3)c1 (configuration not stated),.,.,.,.,.,.
COc1ccc(NC(=O)Cn2c(CS(=O)(=O)c3ccc(C)cc3)nc3ccccc32)cc1,.,.,.,.,.,.
N#CC1=C(c2ccc(Cl)cc2)NC(=O)CC1,.,.,.,.,.,.
COc1cc2c(=O)n(CCC(=O)NC3CCCC3)c(=O)n(CC(=O)Nc3cccc(Cl)c3)c2cc1OC,42.3,.,.,.,.,30.5
COc1cc2c(cc1OC)-c1c(c(C(=O)O)nn1-c1ccc(F)cc1)C2,.,.,.,.,.,.
Cc1ccc(-c2cc(=O)n(CC(=O)Nc3ccc(C(C)C)cc3)cn2)cc1,38.0,.,.,.,33.8,42.5
COc1ccc(C2/C(=C(\O)c3ccccc3)C(=O)C(=O)N2c2nc3ccc(F)cc3s2)cc1 (configuration not stated),/,.,.,.,.,41.5
COc1cccc(-c2cn3ccn(-c4ccccc4)c(=O)c3n2)c1,.,.,.,.,.,.
O=C(Cn1c(=O)n(CC(=O)NC2CCCC2)c(=O)c2ccccc21)Nc1cc(Cl)ccc1Cl,42.5,.,.,.,31.6,.
COc1ccc(NC(=O)Cn2c(=O)n(CCC(=O)NC3CCCC3)c(=O)c3ccccc32)cc1Cl,.,.,.,.,.,.
CSc1ccccc1NC(=O)CCCn1nc([N+](=O)[O-])cc1C,.,.,.,.,.,.
CC(=O)Nc1cc(C(=O)NC2CCCC2)c2ccc(C)nc2c1,.,.,.,.,34,.
O=C(NCc1ccccc1Cl)c1ccc(-c2nnc(-c3ccccc3)o2)cc1,62.3,.,.,.,.,.
O=C(Nc1cnc(N2CCCCCC2)nc1)c1ccc(F)cc1,.,.,.,.,.,.
Cc1cc(C)nc(-n2ncc(C#N)c2NC(=O)c2ccc(Br)cc2)n1,.,.,.,.,44,.
O=C(NCc1ccc(F)cc1F)c1c(O)c2cnn(Cc3ccccc3)c2[nH]c1=O,.,.,.,.,.,.
CCOc1nccnc1NC1CCN(C(=O)c2ccc(C#N)cc2)CC1,.,.,.,.,.,.
O=C(CCCCn1c(=O)c2ccccc2n(CC(=O)Nc2ccc(F)c(Cl)c2)c1=O)NCc1ccco1,70,.,.,.,59,.
SMILES,USP17 block,USP7 block,OTUD3 inh,UCHL1 block,USP8 block,USP10 block
O=C(CSc1nnc(CNC(=O)c2ccccc2F)o1)Nc1ccc(OC(F)(F)F)cc1,63.0,.,.,.,.,.
O=C(/C=C/c1ccc2c(c1)OCO2)N1CCCc2ccccc21,.,.,.,.,.,.
N#Cc1ccc(OCC(=O)Nc2ccc(-c3cn4ccsc4n3)cc2)cc1,.,.,.,.,46,.
COc1ccc(OCCCC(=O)Nc2ccccc2-c2nc3ccccc3[nH]2)cc1,.,.,.,.,35.2,.
COc1ccc2c(C)c(CC(=O)N[C@@H](Cc3c[nH]c4ccccc34)C(=O)O)c(=O)oc2c1,.,.,.,.,.,.
Cc1cc2n(n1)[C@@H](C(F)F)C[C@@H](C1CCN(C(=O)Cc3sc(C)nc3C)CC1)N2,.,.,.,.,.,.
CCn1c(CN2CCN(Cc3ccccc3)CC2)nc2ccccc21,.,.,.,.,.,.
COc1cc(C(=O)Nc2ccc(C#N)cc2)ccc1OCC(=O)Nc1ccccc1C(F)(F)F,.,.,.,.,.,.
COC(=O)c1ccc(C(=O)Nc2ccccc2-c2nc3ccccc3[nH]2)cc1,.,.,.,.,.,.
Cc1c(C(=O)Nc2ccc(Cl)cc2)nnn1-c1ccc(F)cc1,.,.,.,.,.,.
COc1ccc(CNC(=O)c2ccccc2N2C(=O)N3CCc4c([nH]c5ccc(OC)cc45)[C@@]3(C)C2=O)cc1,44.6,.,.,.,.,.
C[C@@H](C(=O)NCc1ccc(F)cc1)N1C(=O)N2CCc3c([nH]c4ccccc34)[C@@]2(C)C1=O,58.6,.,.,.,.,.
O=C(Cn1c(=O)c2ccccc2n(CC(=O)Nc2ccc(F)c(Cl)c2)c1=O)NCc1ccco1,62,.,49,.,44,.
CC(=O)c1ccc(NC(=O)CC2C(=O)Nc3nc4ccccc4n32)cc1 (configuration not stated),75,.,.,.,.,.
Cc1cc(C)n(-c2nc3c(c(=O)n2CC(=O)Nc2ccccc2F)CCC3)n1,.,.,.,.,.,.
Cc1cc([N+](=O)[O-])nn1CCCC(=O)Nc1ccc2c(c1)OCO2,.,.,.,.,44.8,.
CN1CCCc2sc(C(=O)N3CCOCC3)nc21,.,.,.,.,.,.
COC1C(C)=C(C)C(=O)N1C1CCCc2ccccc21 (configuration not stated),/,.,.,.,.,.
Cc1ccc(S(=O)(=O)N2CC3CN(C(=O)c4ccc5c(c4)OCO5)CC(C2)O3)cc1,.,.,.,.,.,.
O=C(NCCN1CCOCC1)C1CCCN(c2nnc3c(Cl)cccn23)C1 (configuration not stated),/,.,.,.,.,.
Cc1ccc(C)c(OCC(=O)Nc2ccc(-c3cn4ccsc4n3)cc2)c1,.,.,.,.,.,.
CSc1nnc(CNC(=O)c2ccc(S(=O)(=O)N3CCOCC3)cc2)n1-c1cccc(C(F)(F)F)c1,.,.,.,.,.,.
O=C(Cn1c(=O)n(CCC(=O)NC2CCCC2)c(=O)c2ccccc21)NCc1ccccc1Cl,.,.,.,.,.,.
